The list is not random: actives were taken first. Their share in the collection is about 2.1%.
HIF-2a inh – blocks HIF-2a reporter activity. 786-0 RCC cells HIF-2a reporter, luciferase luminescence, overnight. inhibition, % at 18.8 µM. hit rate 0.72% among 360,000;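 active = inhibition of the luminescence signal of 40% or more relative to plate controls, in a single-dose primary screen at 18.75 µM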
CF NFkB inh – blocks PAF-induced NF-kB reporter in cystic fibrosis cells | inhibition, % at 5 µM | AID 588850 | hit rate 0.86% among 360,000 | KKLEB NF-kB-GFP reporter, GFP fluorescence overnight;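 active = at least 50% inhibition at 5 µM, scaled per plate between neutral and stimulator controls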;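 note: PAF is a Pseudomonas aeruginosa culture filtrate used as stimulus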
KKLEB cytotox – CF airway cell cytotoxicity counter-screen. KKLEB CF airway cells viability, ATPlite luminescence, overnight; hits give low values; cells stimulated with P. aeruginosa culture filtrate. activity change (cytotoxicity), % at 5 µM. hit rate 0.36% among 360,000. AID 602141;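 active = corrected activity change at or below -50% at 5 µM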
PAX8 reporter – inhibitors of PAX8 transcriptional activity in RMG-I cells; RMG-I TPO-luciferase reporter, SteadyGlo, 24 h; hit rate 1.2% among 360,000; inhibition, % at 12.6 µM;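 active = mean replicate inhibition at least 60% with every replicate also reaching 60%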;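 note: luciferase light reporting Pax8 driven TPO promoter activity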
EWS-Fli inh – EWS/Fli transcriptional activity inhibition; A673 NR0B1-luciferase reporter, viability-normalised; inhibition, % at 12.6 µM; hit rate 0.67% among 350,000; AID 651661;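 active = mean inhibition of at least 50% after viability correction, with every replicate also passing that limit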;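 note: firefly luciferase signal divided by Alamar Blue viability fluorescence both relative to DMSO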
Hits are given with their value; - = inactive; ? = inconclusive; . = no result shown; ! = a repeat was not active.

SMILES | HIF-2a inh | CF NFkB inh | KKLEB cytotox | PAX8 reporter | EWS-Fli inh
Cc1ccc(-c2ccc(C3[C@H]4CNC[C@@H]3N4C(=O)Nc3ccc(F)cc3)cc2)cc1 (stereo partly specified) | . | . | . | - | 62!
COc1ccccc1-c1ccc2c(c1)[C@H]1[C@H](CCN1C(=O)C1CCC1)[C@@H](CO)N2 | . | . | . | - | -
C[C@H](CO)N1C[C@H](C)[C@H](CN(C)CC2CCCCC2)OCCCC[C@H](C)Oc2ccc(NC(=O)Nc3cccc4ccccc34)cc2C1=O | . | . | . | - | 92
Cc1ccnc2c1ccc1ccccc12 | - | - | - | - | -
C[C@@H]1CN([C@@H](C)CO)C(=O)c2cc(NC(=O)Nc3ccc(C(F)(F)F)cc3)ccc2O[C@@H](C)CCCCO[C@H]1CN(C)Cc1ccc(C(F)(F)F)cc1 | . | . | . | ? | -
O=C(NC(=O)c1ccccc1)Nc1ccccn1 | 75 | - | - | 85 | .
COc1ccc(S(=O)(=O)N(C)C[C@@H]2Oc3ccc(NC(=O)Cn4cnnn4)cc3CC(=O)N([C@H](C)CO)C[C@@H]2C)cc1 | . | . | . | . | -
Nc1ncnc2oc(-c3ccco3)c(-c3ccco3)c12 | - | 53 | - | . | .
O=S(=O)(c1ccc(N=C2NN=C(c3cc(F)ccc3F)CS2)cc1)N1CCOCC1 | - | - | - | 90 | -
C[C@@H]1CCCCO[C@H](CN(C)C)[C@H](C)CN([C@@H](C)CO)C(=O)c2cc(NS(=O)(=O)c3ccc(Cl)cc3)ccc2O1 | . | . | . | 97.5 | -
COc1ccc2c(c1)C(CC(C)=O)N(c1ccc(-c3cccs3)cc1)C(c1ccsc1)=C2 (stereo unspecified) | - | . | . | 64 | -
O=C(c1ccc2c(c1)OCO2)N1C[C@@H]2N[C@H](C1)C2c1ccc(-c2cccnc2)cc1 (stereo partly specified) | . | . | . | - | 64.2!
O=C(c1cccs1)N1C[C@H](O)[C@@H](n2cc(C3CC3)nn2)C[C@@H]1c1ccccc1 | - | - | - | 98 | -
COC(=O)c1cc(C(=O)N2CCN(c3cccc(C)c3C)CC2)cc([N+](=O)[O-])c1 | - | - | - | - | 56
Cc1nn(-c2ccccc2)c(C)c1/C=N/NC(=O)c1cc(-c2ccccc2)n[nH]1 | - | 64 | - | . | .
Nc1nonc1-n1nnc(C(=O)N/N=C/c2cccc(O)c2)c1CN1CCCC1 | - | - | - | - | -
O=C(O)/C=C/c1cn(Cc2ccccc2)nc1-c1ccccc1 | - | - | - | . | .
COc1ccc(CN(C)C[C@H]2OCCCC[C@H](C)Oc3ccc(NC(=O)Nc4ccc(F)cc4)cc3C(=O)N([C@H](C)CO)C[C@@H]2C)cc1 | . | . | . | - | -
COc1ccc(CCC(C)NC2CCCCCCC2)cc1 (stereo unspecified) | - | - | - | - | -
C[C@@H]1CN([C@@H](C)CO)C(=O)c2cc(NS(=O)(=O)c3cccs3)ccc2O[C@@H]1CN(C)C(=O)Nc1ccc2c(c1)OCO2 | . | . | . | . | -
Cc1ccc(S(=O)(=O)CCC(=O)Nc2nc(-c3ccncc3)cs2)cc1 | - | - | - | - | -
C[C@@H]1CN([C@@H](C)CO)C(=O)c2cc(-c3ccc(F)cc3)cnc2O[C@@H]1CN(C)C(=O)Nc1ccc(F)cc1 | . | . | . | . | -
Cc1ccc2c(c1)sc(=NC(=O)c1cccs1)n2C | - | - | -66 | - | 78
CN(C)CC(=O)Nc1ccc2c(c1)[C@H]1C[C@@H](CC(=O)NCc3ccc(Cl)cc3)O[C@H](CO)[C@H]1O2 | . | . | . | . | -
CCOC(=O)N1CCN(S(=O)(=O)c2ccc(C(=O)Nc3nc4c(s3)CC(C)CC4)cc2)CC1 (stereo unspecified) | - | - | -62 | . | .
SMILES | HIF-2a inh | CF NFkB inh | KKLEB cytotox | PAX8 reporter | EWS-Fli inh
C[C@@H]1CN([C@@H](C)CO)S(=O)(=O)c2ccc(C#Cc3ccc(F)cc3)cc2O[C@@H]1CN(C)C(=O)NC1CCCCC1 | . | . | . | 85 | -
Cc1nnc(N2CCCC(C(=O)NCc3ccccc3F)C2)c2nn(-c3ccccc3)c(C)c12 (stereo unspecified) | - | - | - | - | -
COc1ccc(OCCNC(=O)/C=C/c2ccc([N+](=O)[O-])cc2)cc1 | - | - | - | 107 | -
C[C@H](CO)N1C[C@H](C)[C@H](CN(C)S(=O)(=O)c2ccc(Cl)cc2)Oc2ccc(NC(=O)NC3CCCCC3)cc2CC1=O | . | . | . | - | -
C[C@@H]1CCCCO[C@H](CN(C)Cc2ccc3c(c2)OCO3)[C@H](C)CN([C@@H](C)CO)C(=O)c2cc(NC(=O)Nc3cccc4ccccc34)ccc2O1 | . | . | . | - | -
Cc1nn(C)cc1NC(=O)C[C@@H]1CC[C@H]2[C@H](COc3ccc(NC(=O)C(C)C)cc3C(=O)N2C)O1 | . | . | . | - | -
CCC(=O)c1cc2c(C)cc(=O)oc2c(C)c1OC(=O)C(C)C | - | - | - | 72 | -
Nc1ccc2c(c1)CC(=O)c1ccccc1S2 | - | - | - | 93 | -
C[C@H](CO)N1C[C@H](C)[C@@H](CN(C)C(=O)Nc2ccc(C(F)(F)F)cc2)Oc2ccc(NC(=O)Cc3cn(C)c4ccccc34)cc2C1=O | . | . | . | . | -
CC(C)OCCCNC(=O)c1cccc(NC(=O)c2ccccc2)c1 | - | - | - | 126 | -
C[C@@H]1CN([C@H](C)CO)C(=O)c2cc(NC(=O)Nc3ccc(F)cc3)ccc2O[C@@H](C)CCCCO[C@H]1CN(C)S(=O)(=O)c1cccs1 | - | - | - | 68! | -
c1ccc(CNCCCNCCCCNCCCNCc2ccccc2)cc1 | - | - | - | 86 | -
C[C@@H]1CN([C@@H](C)CO)C(=O)c2cccc(NC(=O)CCCCCC(=O)Nc3ccccc3N)c2O[C@H]1CN(C)Cc1ccc2c(c1)OCO2 | . | . | . | - | -
COc1cccc2c1C(=O)c1c(O)c3c(c(O)c1C2=O)C[C@@](O)(C(=O)CO)C[C@@H]3O[C@H]1C[C@H](N)[C@H](O)[C@H](C)O1 | - | 83.2 | -51.8 | 103.7 | -
C[C@H](CO)N1C[C@H](C)[C@H](CN(C)Cc2ccc(Cl)c(Cl)c2)Oc2ccc(NC(=O)CCCCCC(=O)Nc3ccccc3N)cc2CC1=O | . | . | . | 68 | -
C=C1CCC[C@]2(C)C[C@H]3OC(=O)C(CNC(C)CC)[C@H]3CC12 (stereo partly specified) | - | - | - | - | -
N=C(N)c1ccc(OCCCCCOc2ccc(C(=N)N)cc2)cc1 | - | - | - | 83 | -
Cc1nc(N2CCOCC2)nc(N2CCCCC2C)c1[N+](=O)[O-] (stereo unspecified) | - | - | - | - | -
COC(=O)[C@@]12C[C@@H](CC(=O)N3CCN(C(=O)c4ccco4)CC3)C(=O)N(Cc3ccccc3)C1=CCC(C)(C)C2 | - | . | . | 88 | -
C[C@@H]1CN([C@H](C)CO)S(=O)(=O)c2ccc(C#Cc3ccc(F)cc3)cc2O[C@@H]1CN(C)C(=O)NC1CCCC1 | . | . | . | . | -
C[C@@H]1CCCCO[C@@H](CN(C)Cc2ccc(Cl)c(Cl)c2)[C@@H](C)CN([C@@H](C)CO)C(=O)c2cc(NS(=O)(=O)c3ccccc3)ccc2O1 | . | . | . | 68 | -
O=C(CN1CCOCC1)NCC[C@H]1CC[C@@H](NC(=O)Nc2ccccc2)[C@H](CO)O1 | . | . | . | - | -
COc1ccc([Si](C)(C)[C@H]2[C@H](CCO)O[C@@]3(C(=O)N(Cc4ccccc4)c4ccc(N5CCC5=O)cc43)[C@@H]2C)cc1 | . | . | . | 110 | -
